Our source for the growth values is PubChem BioAssay (NCI).

Molecules are shown by their SMILES. The panel holds about 83,000 compounds, 20% with a hit somewhere; the sample as a whole holds those more often.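 Assay: single dose, 48 h. Readout: percent growth (0 = no net growth; negative = cell death). Active: <10.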 A number with no mark means an inactive call. Active and inactive are the calls of the source.

Test systems include DU-145 prostate; K-562 leukemia; MDA-MB-231 breast; RXF 393 renal; SF-268 CNS; SF-539 CNS; UACC-257 melanoma; M14 melanoma; SF-295 CNS; MALME-3M melanoma.
Common to all, as to test: NCI-60 one-dose screen, 48 h (100 = growth as untreated, 0 = no growth, -100 = all killed)
Conditions in all cases: 10 µM unless noted

Regarding `NC(=O)c1cc(Cl)ccc1NC(=O)COc1ccccc1`, the growth is 60.4% in the assay on DU-145 prostate; 18.1% in the assay on K-562 leukemia; 77.4% in the assay on MDA-MB-231 breast; 55% in the assay on RXF 393 renal; 66.2% in the assay on SF-268 CNS; 18.2% with SF-539 CNS. The growth is 84.4% with UACC-257 melanoma and 28.2% in the assay on M14 melanoma.

As for `CCOc1ccc(/C=N\N2CCCCCC2)cc1OCC`, the growth is 108% with DU-145 prostate; 77.7% with MDA-MB-231 breast; 103% in the assay with RXF 393 renal; 102% in the assay on SF-268 CNS; 104% with SF-295 CNS; 97.2% in the assay with SF-539 CNS. The growth in the assay on UACC-257 melanoma is 96.2%; with M14 melanoma, 105%.

As for `OB(O)c1ccccc1`, the growth with DU-145 prostate was 111%; with MALME-3M melanoma, 102%; in the assay on MDA-MB-231 breast it was 114%; in the assay on RXF 393 renal it was 123%; with SF-268 CNS, 106%; in the assay on SF-295 CNS it was 97.7%. Besides, the growth in the assay with SF-539 CNS was 106%; in the assay with UACC-257 melanoma, 99.4%; with M14 melanoma it was 108%.

As to `Clc1ccc2c(N3CCN(c4ccnc(NC5CCCCC5)n4)CC3)ccnc2c1`, the growth was 62.4% in the assay with DU-145 prostate; 7.08% (active) with K-562 leukemia; 57.6% in the assay with RXF 393 renal; 71.6% with SF-268 CNS; 39.3% in the assay with SF-295 CNS; 53.5% in the assay with SF-539 CNS. For the same compound, the growth was 0.862% (active) in the assay on UACC-257 melanoma and -43.7% (active) in the assay with M14 melanoma.

As to `O=C(c1ccccc1)C(Br)C(Br)c1cccc([N+](=O)[O-])c1` (stereo not given), the growth with DU-145 prostate is 76%; in the assay on MALME-3M melanoma, -43.1% (active); with MDA-MB-231 breast, 59.9%; in the assay with RXF 393 renal, -78.8% (active); in the assay on SF-268 CNS, 72.1%; in the assay on SF-295 CNS, 88.5%. In addition, the values for the growth with SF-539 CNS, in the assay with UACC-257 melanoma and with M14 melanoma were 38.1%, 19.8% and 34.3%, respectively.

`Cc1cc(O)cc2c1[C@H]1CC[C@]3(C)[C@@H](O)CC[C@H]3[C@@H]1C=C2`: the growth in the assay on DU-145 prostate was 113%; with MDA-MB-231 breast, 80.9%; in the assay with SF-268 CNS it was 92.2%; in the assay on SF-539 CNS, 98.4%; with UACC-257 melanoma, 85.2%; with M14 melanoma, 77.5%.

In the case of `FCOC(C(F)(F)F)C(F)(F)F`, the growth is 113% in the assay on DU-145 prostate; 92.2% with MALME-3M melanoma; 120% in the assay on MDA-MB-231 breast; 115% with RXF 393 renal; 115% with SF-268 CNS; 106% with SF-295 CNS. Also, the figures for the growth in the assay on SF-539 CNS, with UACC-257 melanoma and in the assay on M14 melanoma were 98.8%, 90.4% and 99.9%, respectively.

On to `CCCCCCCCCCCCCCCC[N+]1(C)CCOCC1`, for which the growth was 28.7% in the assay on DU-145 prostate; -2.82% (active) with MALME-3M melanoma; -7.42% (active) in the assay on MDA-MB-231 breast; -79.9% (active) with RXF 393 renal; -34.5% (active) in the assay on SF-268 CNS; 19.8% in the assay with SF-295 CNS. In addition, the growth is -1.77% (active) with SF-539 CNS, 49.4% in the assay with UACC-257 melanoma and 1.49% (active) with M14 melanoma.

As to `Cc1cc[n+](CCc2ccccc2)cc1`, the growth in the assay with RXF 393 renal was 108%.

With `CC1=C(C/C=C(\C)CCC[C@H](C)CCC[C@H](C)CCCC(C)C)C(=O)c2ccccc2C1=O`, the growth in the assay on DU-145 prostate was 120%; in the assay with MALME-3M melanoma, 102%; in the assay on MDA-MB-231 breast, 106%; in the assay with RXF 393 renal it was 119%; in the assay with SF-268 CNS, 108%; in the assay on SF-295 CNS it was 101%. In addition, the figures for the growth in the assay with SF-539 CNS, with UACC-257 melanoma and in the assay with M14 melanoma were 96.4%, 98.2% and 104%, respectively.

For the compound `O=[N+]([O-])c1ccc(O)c2ncccc12`, the growth in the assay on DU-145 prostate was 75.8%; in the assay on MALME-3M melanoma it was 52.2%; in the assay on MDA-MB-231 breast, 46%; in the assay on RXF 393 renal, 92.4%; with SF-268 CNS it was 50.2%; with SF-295 CNS it was 24.5%. For the same compound, the results for the growth in the assay with SF-539 CNS, in the assay on UACC-257 melanoma and in the assay on M14 melanoma were 42.2%, 73.6% and 47.3%, respectively.

As for `Brc1ccc(Br)nn1`, the growth with DU-145 prostate is -91% (active); in the assay with MALME-3M melanoma, -91% (active); in the assay on MDA-MB-231 breast, -65.6% (active); in the assay with RXF 393 renal, -89.8% (active); with SF-268 CNS, -74.4% (active); with SF-295 CNS it was -10.9% (active). Also, the growth was -53.1% (active) in the assay with SF-539 CNS, -68.4% (active) with UACC-257 melanoma and -76.4% (active) in the assay with M14 melanoma.

As to `Cc1cc(C)c(S(=O)O)c(C)c1`, the growth in the assay with DU-145 prostate was 120%; in the assay with MALME-3M melanoma it was 122%; in the assay on MDA-MB-231 breast, 102%; with RXF 393 renal, 101%; in the assay on SF-268 CNS, 114%; in the assay on SF-295 CNS, 93.4%. Further, the growth was 104% with SF-539 CNS, 121% in the assay with UACC-257 melanoma and 116% with M14 melanoma.

For the compound `Cn1c2ccc(Cl)cc2c2nn(C(=O)c3ccccc3)c(=O)nc21`, the growth in the assay on DU-145 prostate was 114%; in the assay on K-562 leukemia, 110%; with MDA-MB-231 breast, 106%; in the assay on RXF 393 renal, 98.9%; with SF-268 CNS, 104%; with SF-539 CNS it was 99.9%. Moreover, the growth with UACC-257 melanoma was 128%; with M14 melanoma, 98.9%.

For `O=C(O)C[C@H](O)C[C@H](O)/C=C/c1c(C2CC2)nc2ccccc2c1-c1ccc(F)cc1`, the growth with DU-145 prostate was 113%; in the assay on MALME-3M melanoma, 104%; with MDA-MB-231 breast it was -47.7% (active); with RXF 393 renal, 63.5%; in the assay on SF-268 CNS, 31.9%; with SF-295 CNS, 22.9%. In addition, the growth in the assay on SF-539 CNS was 81.2%; in the assay on UACC-257 melanoma it was 95.5%; in the assay on M14 melanoma, 90.8%.

On to `N#C[S-].[Au+].c1ccc(CN2[CH-]N(Cc3ccccc3)C(c3ccccc3)=C2c2ccccc2)cc1`, for which the growth with SF-295 CNS is -14.8% (active).

On to `CC1SC(c2ccc(Cl)cc2)N(CCc2cccs2)C1=O` (stereo not given), for which the growth in the assay on K-562 leukemia was 7.81% (active); with MALME-3M melanoma it was -32.8% (active); in the assay with MDA-MB-231 breast, -4.43% (active); with RXF 393 renal it was -35.7% (active); in the assay with SF-268 CNS it was 14.3%; in the assay on SF-295 CNS, -2.2% (active). Further, the growth with SF-539 CNS was -49.7% (active); in the assay with UACC-257 melanoma, -28.7% (active); in the assay with M14 melanoma it was -12.8% (active).
